Test results as given in ChEMBL document CHEMBL3988442, “University of Dundee, Small-Polar-MMV Screening Library” (2021).
Out of some 69,000 compounds screened, about 950 (1.4%) showed an effect of 50% or more. Shown is part of a subset that was picked to be rich in strong results.

System: Mycobacterium tuberculosis
Test: Cornell M. t heat shock assay; also: in the data most compounds retested in dose-response had high values
Format: functional, organism-based
Design: dose or concentration left out as unconfirmed

| SMILES | Percent Effect [%] |
| --- | --- |
| O=C(NCC(=O)N1CC2(CCCC2)c2c(F)cccc21)C1CC1 | 55.94 |
| CCS(=O)(=O)N1C[C@@H](OCc2ccccn2)[C@@H]2OCCC[C@@H]21.O=C(O)C(F)(F)F | -14.72 |
| Fc1cccc(N2C[C@H]3CCN(c4cccnc4)C[C@H]3C2)c1.O=C(O)C(F)(F)F | 98.87 |
| Cc1ccn(CCC(=O)NCc2ccco2)n1 | 6.355 |
| Cc1nccc(NCc2cncc3c2CCN(CCN(C)C)C3)n1 | 3.393 |
| O=C(O)C(F)(F)F.O=C(O)C(F)(F)F.O=C1[C@H]2CN(Cc3cccs3)C[C@H]2CN1CCN1CCCC1 | -16.55 |
| CCCn1ncc(-c2ccnc(NC3CCCc4ccccc43)n2)c1C (stereo not given) | 27.79 |
| c1cn(Cc2ccc(N3CCCN(C4CCCC4)CC3)nc2)cn1 | 1.871 |
| CCCS(=O)(=O)N1C[C@@H](OCc2ccncc2)[C@H]2OCCC[C@H]21.O=C(O)C(F)(F)F | -14.14 |
| O=C(O)C(F)(F)F.O=C1CCCN1Cc1nnc2n1CCN(Cc1ccco1)CC2 | 8.62 |
| CC(C)C(=O)N1CC[C@H]2N(C)CC[C@@]2(C(=O)N2CCCC2)CC1.O=C(O)C(F)(F)F | 7.304 |
| CCc1cc(=O)n(CCNC(=O)Nc2ccc(OC(F)(F)F)cc2)cn1 | 32.6 |
| CN1CCC(CNC(=O)c2cccc(C(F)(F)F)c2)c2ccccc21 (stereo not given) | 80.18 |
| COCCNC(=O)c1ccc2ccc(N(C)CC3CC3)n2c1 | 24.26 |
| CCS(=O)(=O)Nc1cnn(Cc2cccc(C)c2)c1 | -6.735 |
| COCCN1C[C@@H]2[C@@H](OC)CCN(Cc3ccsc3)[C@@H]2C1.O=C(O)C(F)(F)F.O=C(O)C(F)(F)F | -56.24 |
| CN1CCOCC2(CCCN(C(=O)c3ccccc3F)C2)C1.O=C(O)C(F)(F)F (stereo not given) | -25.25 |
| Cc1nc(CN2C(=O)C[C@@H]3[C@@H]2CCN3CC2CCOCC2)cs1.O=C(O)C(F)(F)F | -14.82 |
| CC(C)COC(=O)N1CC(=O)N(Cc2ccc(Cl)cc2)CC(O)C1 (stereo not given) | 47.42 |
| CN(C)CCOCC1CN(Cc2ccccn2)Cc2nnn(C)c21.O=C(O)C(F)(F)F.O=C(O)C(F)(F)F.O=C(O)C(F)(F)F (stereo not given) | -27.07 |
| Cc1ccc(CN(CCCn2ccnc2)Cc2cc(F)ccc2F)s1.O=C(O)CC(O)(CC(=O)O)C(=O)O | 105.9 |
| Cc1ccc(C)c(-n2cc(CN3CCOCC3)c(-c3ccccc3)n2)c1 | 9.683 |

| SMILES | Percent Effect [%] |
| --- | --- |
| CCCN(C(=O)c1cnc(C)cn1)c1nc2c(s1)CCc1c-2cnn1C | -19.73 |
| O=C(O)C(F)(F)F.O=C(O)C(F)(F)F.O=C(O)C(F)(F)F.c1ccc(CN2CCC3(CC2)CCN(Cc2cccs2)C3)nc1 | -44.21 |
| N[C@@H]1CCC[C@@H](Oc2ccc(F)cc2Oc2ccccc2)[C@@H]1O | -7.942 |
| N#CC1=C(N)Nn2c(nnc2-c2ccccc2Br)S1 | -17.22 |
| CCc1ccc(CN2CCCCC2c2n[nH]cc2-c2cc(C)no2)cc1.Cl (stereo not given) | 16.34 |
| COc1ccc(NC(=O)Cn2nc(C)c(C)cc2=O)cc1 | 2.037 |
| CCCN(Cc1nc2ccccc2[nH]1)Cc1ccccc1OC | 67.04 |
| Fc1ccc(CN2CCCC3(CCN(Cc4ncc[nH]4)C3)C2)cc1F (stereo not given) | 0.7553 |
| CC(Cn1cccn1)NCc1nc(-c2cccs2)no1 (stereo not given) | 22.29 |
| COCC1CC2(CCN(c3ccc(C)nn3)CC2)CN1C(C)C.O=C(O)C(F)(F)F (stereo not given) | -4.94 |
| Cc1ccccc1C(=O)N1CC[C@@H](N(C)C)[C@@H]1Cc1cnn(C)c1.O=C(O)C(F)(F)F | -16.62 |
| O=C1c2c(O)cc(O)cc2O[C@@H](c2ccc(O)cc2)[C@@H]1O | 53.66 |
| COc1ccc(C(=O)N2CC(=O)N(Cc3cccs3)CC(O)C2)cc1 (stereo not given) | 14.04 |
| c1ccc(CCN2CCCC2c2cccc(Nc3nccs3)n2)cc1 (stereo not given) | 104.9 |
| COCCn1ccc2cc(C(=O)N3CCN(S(C)(=O)=O)CC3)ccc21 | 72.24 |
| CCC(=O)N1CCN(C(=O)Cn2cccn2)CC1 | 62.88 |
| CSc1[nH]nc(NC(=O)c2cccs2)c1C#N | 104.2 |
| CC(=O)Nc1ccc(OCc2noc(C(=O)N3CCCC3)n2)cc1 | 4.312 |
| Cc1oc(-c2nc(C#N)c(NC(C)(C)C)o2)cc1S(=O)(=O)N1CCCC1 | 1.248 |
| CC(C)c1nc(CN2CCC(CO)CC2)cs1 | 17.89 |
| CN(C)[C@@H]1CCN(C(=O)c2cccc(C#N)c2)[C@H]1Cc1cnn(C)c1.O=C(O)C(F)(F)F | 5.533 |
| CCc1cnc(N2CCC3(CC2)CN(c2cccnc2)C(=O)CO3)nc1.O=C(O)C(F)(F)F | -15.98 |

| SMILES | Percent Effect [%] |
| --- | --- |
| Cc1nc(C)n(CC2CCCN(CC(=O)Nc3nnc(C)s3)C2)n1 (stereo not given) | -28.96 |
| Cc1cc(Cc2cccc(C(F)(F)F)c2)cc(C2CCCNC2)n1 (stereo not given) | 52.39 |
| O=C(O)C(F)(F)F.O=C(O)C(F)(F)F.O=C(O)C(F)(F)F.c1cnc(NC[C@H]2OC[C@@H]3CCN(Cc4nccs4)C[C@@H]32)nc1 | -22.37 |
| O=C(CCc1ccccc1F)NS(=O)(=O)c1ccc2c(c1)OCCO2 | -5.66 |
| Cc1ccc2c(c1)OCCCC2NCc1nccn1CC(C)C (stereo not given) | 101.9 |
| Cn1nc(CN2CCCN(C3CCCC3)CC2)c2c(Cl)cccc21 | 57.91 |
| COCCN1CCO[C@H]2CN(Cc3cccc(C)n3)C[C@H]21.O=C(O)C(F)(F)F.O=C(O)C(F)(F)F | -1.731 |
| Fc1cccc(Cl)c1CNCCCOc1ccccn1 | -11.57 |
| Cc1ccc(CN2CCn3c(CN4CCN(C)CC4)cnc3C2C)s1.O=C(O)C(F)(F)F.O=C(O)C(F)(F)F.O=C(O)C(F)(F)F (stereo not given) | -29.44 |
| COc1ccc(F)c(CN2CCCC3(CCN(C4CCOCC4)C3)C2)c1 (stereo not given) | 99.36 |
| CC(C)(C)c1ccc(OCC(=O)O)c(CN2C[C@H]3C[C@H](O)C[C@H]3C2)c1 | -6.021 |
| O=C(C1CC(F)(F)C1)N1C[C@@H]2CN(CC3CCCC3)CCO[C@@H]2C1.O=C(O)C(F)(F)F | -23.11 |
| CCn1ccc(-c2cc(C(=O)O)n3nc(C)c(Cl)c3n2)n1 | 6.637 |
| Cc1nc(COC[C@@H]2CC[C@H]3[C@H](CCN3c3ccccn3)O2)cs1.O=C(O)C(F)(F)F | -8.365 |
| COc1ccc2nc(C)c(C(=O)NCCN3CCS(=O)(=O)CC3)cc2c1 | 0.03382 |
| CC(=O)c1ccc(NC(=O)c2ccc3c(c2)C2(CCCCC2)CN3)cc1.O=C(O)C(F)(F)F | 36.54 |
| Br.Cn1cc(CN2CCOC(c3cccc(-c4cncnc4)n3)C2)cn1 (stereo not given) | -10.8 |
| OC1CCN(C2CCN(c3ccc(Cn4ccnc4)cn3)CC2)CC1 | 13.23 |
| CCc1cnc(N2CCC3(CCN(Cc4cccc(C)c4)C3=O)C2)nc1 (stereo not given) | -25.62 |
| CN(C)C(=O)[C@H]1C[C@@H]2CCN(Cc3ccoc3)C[C@@H]2O1.O=C(O)C(F)(F)F | 36.25 |
| c1ccc(-c2nc3c(c(NCc4nnc5n4CCC5)n2)CCNC3)cc1 | -1.823 |
